# Experimental data as given in PubChem BioAssay (NCI).
# The panel holds about 79,000 compounds, 15% with a hit somewhere; the sample as a whole holds those more often. A number with no mark means an inactive call. Calls of active or inactive are those of the source. Cut-off read from the data, not from the text of the source: active = growth inhibition above about 70%; inactive = the rest.
# Assay: NCI Yeast Anticancer Drug Screen. Data for the cln2 rad14 strain (AID 165);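 note: 0% = growth equal to vehicle treated cultures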
# Conditions: S. cerevisiae cln2 rad14 strain, at 50.0 µM, active compounds read high
# Outline: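 Readout is yeast growth inhibition versus vehicle-treated controls, using a strain with cln2 and rad14 alterations exposed to compound.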
row,SMILES,growth inhibition
1,O=C(OCC1OC(OC(=O)N(c2ccccc2)c2ccccc2)C(OS(=O)(=O)c2ccc([N+](=O)[O-])cc2)C1OC(=O)c1ccccc1)c1ccccc1 (stereo not given),-10%
2,CC(C)C(=O)Nc1ccc(Cl)c(Cl)c1,41.2%
3,Clc1ccc(C(=C(c2ccc(Cl)cc2)c2ccc(Cl)cc2)c2ccc(Cl)cc2)cc1,-3.35%
4,COC(=O)Nc1cccc(OC(=O)Nc2cccc(Cl)c2)c1,-2.85%
5,COc1cc(C2=N/C(=C\c3cc(Cl)cc(Cl)c3O)C(=O)O2)cc(OC)c1OC,-12.6%
6,CSc1ccc(NC(=O)Oc2cc(C)c(Cl)cc2C(C)C)cc1,15.8%
7,c1ccc(C2=NOC(c3ccccc3)N2C23CC4CC(CC(C4)C2)C3)cc1 (stereo not given),24.4%
8,O=C1c2ccccc2CN(C(=Nc2ccccc2)Nc2ccccc2)c2ccccc21,-25.7%
9,O=c1c2ccccc2nc(-c2ccccc2)n1/N=C/c1cccnc1,-10.8%
10,Cc1ccc(C(=O)N/N=C/c2c(O)ccc3ccccc23)cc1,-24.9%
11,C[n+]1ccccc1/C=C/c1csc2ccccc12,-11.8%
12,CNCCCN1CCCCC1,6.3%
13,CN1CN(c2ccccc2)C2(CCN(c3nc4ccccc4s3)CC2)C1=O,-18.4%
14,CC1(C)CC[C@]2(C(=O)O)CC[C@]3(C)C(=CC[C@@H]4[C@@]5(C)CC[C@H](OC6OC(CO)C(O)C(O)C6OC6OC(CO)C(O)C(O)C6O)C(C)(C)[C@@H]5CC[C@]43C)[C@@H]2C1 (stereo not given in full),86.2% (active)
15,Cc1cc(=O)oc2c(C(=O)/C=C/N(C)C)c(O)ccc12,0.25%
16,CS1(C)=NC(=O)C2=C(N=1)c1ccccc1S2(=O)=O,-19.6%
17,O=C(Nc1cc(C(F)(F)F)ccc1Cl)N(Cc1ccccc1)c1ccccc1,-74.2%
18,CN(C)c1ncnc2c1ncn2C1OC(CO)C(O)C1O (stereo not given),-34.4%
19,CCCNC(=S)/N=C/c1c(O)c2ccccc2[nH]c1=O,12.3%
20,C1=C(c2ccccc2)C(OC2Oc3ccccc3C=C2c2ccccc2)Oc2ccccc21 (stereo not given),11.9%

row,SMILES,growth inhibition
1,O=C1c2ccccc2C(=O)c2c(Nc3ccc4c5c(cccc35)C(=O)c3ccccc3-4)cccc21,-31.7%
2,N#C/C=C\c1ccc(C#N)cc1,6.85%
3,Cc1cccc2c(C=O)c[nH]c12,-9.55%
4,O=c1[nH]c(=S)[nH]c2[nH]ccc12,-1.1%
5,C1=C(N2CCOCC2)/C(=C2\SC(=Nc3ccccc3)C(=Nc3ccccc3)N2c2ccccc2)CC1,14.3%
6,CCCCCCCCC(C)C,10.8%
7,O=S(O)CCCCSSCC(O)CO (stereo not given),63.5%
8,CC(=O)Nc1ccc(S(=O)(=O)n2c(=O)oc3cc(Cl)ccc32)cc1,-2.4%
9,Cc1cccc(NCN2C(=O)c3ccccc3C2=O)c1,-16.4%
10,CSCCCC(N)=O,0.7%
11,O=C1CC2(CCCCC2)CC(=O)N1,-34.6%
12,COC(=O)C(Cc1nc2ccccc2[nH]c1=O)C(NO)C(=O)Nc1c(Cl)cc([N+](=O)[O-])cc1Cl (stereo not given),10.2%
13,CC(=O)OCCc1cccc(C)c1,-30.4%
14,CCCCCNC(=O)c1csc(-c2csc(CCNC(C)=O)n2)n1,-26.1%
15,COc1ccc2nc(N/N=C/C(C)=N/Nc3cc(C)c4cc(OC)ccc4n3)cc(C)c2c1,3.4%
16,CC1(C)C=C(O)C=C(O)C1,-2.25%
17,O=C(CSSCC(=O)Nc1ccccc1O)Nc1ccccc1O,-24.1%
18,COc1ccc(C2SCC(=O)N2NC(=O)c2ccc(NC(C)=O)cc2)c(OC)c1 (stereo not given),12.1%
19,CN(C)CC1CCCC(CN(C)C)C1OC(=O)c1ccccc1 (stereo not given),-37.5%
20,NC(=O)c1ccccc1NC(=O)C(=O)C(C(=O)c1ccc2ccccc2c1)C1OC(=O)c2ccccc21 (stereo not given),-44.6%

# Assay: NCI Yeast Anticancer Drug Screen. Data for the bub3 strain (AID 167)
# Conditions: S. cerevisiae bub3 mutant strain, at 50.0 µM, active compounds read high
# Outline: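 Part of a panel of yeast mutants defective in DNA damage repair or cell cycle regulation. Each strain is grown with compound, and inhibition is calculated relative to solvent-treated cultures.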
row,SMILES,growth inhibition
1,O=C(OCC1OC(OC(=O)N(c2ccccc2)c2ccccc2)C(OS(=O)(=O)c2ccc([N+](=O)[O-])cc2)C1OC(=O)c1ccccc1)c1ccccc1 (stereo not given),0.1%
2,CC(C)C(=O)Nc1ccc(Cl)c(Cl)c1,-4.05%
3,Clc1ccc(C(=C(c2ccc(Cl)cc2)c2ccc(Cl)cc2)c2ccc(Cl)cc2)cc1,10.4%
4,COC(=O)Nc1cccc(OC(=O)Nc2cccc(Cl)c2)c1,31.4%
5,COc1cc(C2=N/C(=C\c3cc(Cl)cc(Cl)c3O)C(=O)O2)cc(OC)c1OC,-2.9%
6,CSc1ccc(NC(=O)Oc2cc(C)c(Cl)cc2C(C)C)cc1,97.8% (active)
7,c1ccc(C2=NOC(c3ccccc3)N2C23CC4CC(CC(C4)C2)C3)cc1 (stereo not given),-13%
8,O=C1c2ccccc2CN(C(=Nc2ccccc2)Nc2ccccc2)c2ccccc21,-0.7%
9,O=c1c2ccccc2nc(-c2ccccc2)n1/N=C/c1cccnc1,7.5%
10,Cc1ccc(C(=O)N/N=C/c2c(O)ccc3ccccc23)cc1,38.5%
11,C[n+]1ccccc1/C=C/c1csc2ccccc12,-0.6%
12,CNCCCN1CCCCC1,-4.4%
13,CN1CN(c2ccccc2)C2(CCN(c3nc4ccccc4s3)CC2)C1=O,3.2%
14,CC1(C)CC[C@]2(C(=O)O)CC[C@]3(C)C(=CC[C@@H]4[C@@]5(C)CC[C@H](OC6OC(CO)C(O)C(O)C6OC6OC(CO)C(O)C(O)C6O)C(C)(C)[C@@H]5CC[C@]43C)[C@@H]2C1 (stereo not given in full),84.3% (active)
15,Cc1cc(=O)oc2c(C(=O)/C=C/N(C)C)c(O)ccc12,9.95%
16,CS1(C)=NC(=O)C2=C(N=1)c1ccccc1S2(=O)=O,1.85%
17,O=C(Nc1cc(C(F)(F)F)ccc1Cl)N(Cc1ccccc1)c1ccccc1,-8.2%
18,CN(C)c1ncnc2c1ncn2C1OC(CO)C(O)C1O (stereo not given),18.1%
19,CCCNC(=S)/N=C/c1c(O)c2ccccc2[nH]c1=O,6.8%
20,C1=C(c2ccccc2)C(OC2Oc3ccccc3C=C2c2ccccc2)Oc2ccccc21 (stereo not given),22.2%

row,SMILES,growth inhibition
1,O=C1c2ccccc2C(=O)c2c(Nc3ccc4c5c(cccc35)C(=O)c3ccccc3-4)cccc21,-8.4%
2,N#C/C=C\c1ccc(C#N)cc1,25.1%
3,Cc1cccc2c(C=O)c[nH]c12,4.95%
4,O=c1[nH]c(=S)[nH]c2[nH]ccc12,-0.6%
5,C1=C(N2CCOCC2)/C(=C2\SC(=Nc3ccccc3)C(=Nc3ccccc3)N2c2ccccc2)CC1,-5.35%
6,CCCCCCCCC(C)C,1.65%
7,O=S(O)CCCCSSCC(O)CO (stereo not given),24.1%
8,CC(=O)Nc1ccc(S(=O)(=O)n2c(=O)oc3cc(Cl)ccc32)cc1,2.95%
9,Cc1cccc(NCN2C(=O)c3ccccc3C2=O)c1,18.7%
10,CSCCCC(N)=O,-10.2%
11,O=C1CC2(CCCCC2)CC(=O)N1,6.9%
12,COC(=O)C(Cc1nc2ccccc2[nH]c1=O)C(NO)C(=O)Nc1c(Cl)cc([N+](=O)[O-])cc1Cl (stereo not given),22.2%
13,CC(=O)OCCc1cccc(C)c1,-10.7%
14,CCCCCNC(=O)c1csc(-c2csc(CCNC(C)=O)n2)n1,16.1%
15,COc1ccc2nc(N/N=C/C(C)=N/Nc3cc(C)c4cc(OC)ccc4n3)cc(C)c2c1,0.15%
16,CC1(C)C=C(O)C=C(O)C1,6.55%
17,O=C(CSSCC(=O)Nc1ccccc1O)Nc1ccccc1O,27.2%
18,COc1ccc(C2SCC(=O)N2NC(=O)c2ccc(NC(C)=O)cc2)c(OC)c1 (stereo not given),-22%
19,CN(C)CC1CCCC(CN(C)C)C1OC(=O)c1ccccc1 (stereo not given),14.4%
20,NC(=O)c1ccccc1NC(=O)C(=O)C(C(=O)c1ccc2ccccc2c1)C1OC(=O)c2ccccc21 (stereo not given),15.4%
